# Measured values taken from PubChem BioAssay.
# Activity calls are given as the source filed them.
# What was measured:
# [1] = tested on: Plasmodium falciparum Sir2 (PF13_0152, Sir2A); test: Plasmodium falciparum Sir2A binding compounds – biochemical, small-molecule microarray, 635 nm fluorescence, primary screen (AID 1098); conditions: fluorescence 635 nm, higher = more signal;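 further: score merges spot fluorescence intensity with its signal-to-noise ratio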
# [2] = probe aDKK1 binding to arrayed compounds – biochemical, biotinylated probe, 635/667 nm fluorescence, primary screen (AID 1099); conditions: small-molecule microarray, higher = more signal;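 further: score merges 667nm spot fluorescence with signal to noise across triplicate slides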
# [3] = probe aCHRDL2 binding to arrayed compounds – biochemical, biotinylated probe, 635/667 nm fluorescence, primary screen (AID 1100); conditions: small-molecule microarray, higher = more signal
# [4] = change in splice reporter luminescence, either direction, cell-based, HEK293, spliceosome inhibition project, primary screen (AID 1101); conditions: HEK293 splicing luciferase reporter, 24 h, higher = more signal, called active from +8 up or from −8 down;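 further: HEK293 cells carrying a splicing-competent luciferase reporter gene; test concentration not given here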
# [5] = target: Fibroblast growth factor 10 (Homo sapiens) (UniProt O15520); test: compounds binding fibroblast growth factor 10 – biochemical, small-molecule microarray, 635 nm fluorescence, primary screen (AID 1102); conditions: FGF10 binding, fluorescence 635 nm, higher = more signal
# Chain of Fibroblast growth factor 10 (Homo sapiens) (O15520 whole entry, looked up): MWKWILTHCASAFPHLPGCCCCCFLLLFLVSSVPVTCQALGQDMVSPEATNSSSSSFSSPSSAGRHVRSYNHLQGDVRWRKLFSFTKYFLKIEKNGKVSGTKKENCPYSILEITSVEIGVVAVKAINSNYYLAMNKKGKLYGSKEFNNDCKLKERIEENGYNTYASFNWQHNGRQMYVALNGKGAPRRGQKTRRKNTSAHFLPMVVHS
# [6] = tested on: glycogen synthase kinase-3 (GSK3A per assay name; protocol says GSK3B); test: compounds binding glycogen synthase kinase-3 – biochemical, small-molecule microarray, 635 nm fluorescence, GSK3A, primary screen (AID 1103); conditions: fluorescence 635 nm, higher = more signal; further: the record names both GSK3A and GSK3B
# [7] = target: Epidermal growth factor receptor (Homo sapiens) (UniProt P00533); test: compounds binding epidermal growth factor receptor – biochemical, small-molecule microarray, 635 nm fluorescence, primary screen (AID 1104); conditions: EGFR binding, higher = more signal;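 further: score merges 667 nm emission intensity with spot signal to noise over triplicate slides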
# Chain of Epidermal growth factor receptor (Homo sapiens) (P00533 whole entry, looked up): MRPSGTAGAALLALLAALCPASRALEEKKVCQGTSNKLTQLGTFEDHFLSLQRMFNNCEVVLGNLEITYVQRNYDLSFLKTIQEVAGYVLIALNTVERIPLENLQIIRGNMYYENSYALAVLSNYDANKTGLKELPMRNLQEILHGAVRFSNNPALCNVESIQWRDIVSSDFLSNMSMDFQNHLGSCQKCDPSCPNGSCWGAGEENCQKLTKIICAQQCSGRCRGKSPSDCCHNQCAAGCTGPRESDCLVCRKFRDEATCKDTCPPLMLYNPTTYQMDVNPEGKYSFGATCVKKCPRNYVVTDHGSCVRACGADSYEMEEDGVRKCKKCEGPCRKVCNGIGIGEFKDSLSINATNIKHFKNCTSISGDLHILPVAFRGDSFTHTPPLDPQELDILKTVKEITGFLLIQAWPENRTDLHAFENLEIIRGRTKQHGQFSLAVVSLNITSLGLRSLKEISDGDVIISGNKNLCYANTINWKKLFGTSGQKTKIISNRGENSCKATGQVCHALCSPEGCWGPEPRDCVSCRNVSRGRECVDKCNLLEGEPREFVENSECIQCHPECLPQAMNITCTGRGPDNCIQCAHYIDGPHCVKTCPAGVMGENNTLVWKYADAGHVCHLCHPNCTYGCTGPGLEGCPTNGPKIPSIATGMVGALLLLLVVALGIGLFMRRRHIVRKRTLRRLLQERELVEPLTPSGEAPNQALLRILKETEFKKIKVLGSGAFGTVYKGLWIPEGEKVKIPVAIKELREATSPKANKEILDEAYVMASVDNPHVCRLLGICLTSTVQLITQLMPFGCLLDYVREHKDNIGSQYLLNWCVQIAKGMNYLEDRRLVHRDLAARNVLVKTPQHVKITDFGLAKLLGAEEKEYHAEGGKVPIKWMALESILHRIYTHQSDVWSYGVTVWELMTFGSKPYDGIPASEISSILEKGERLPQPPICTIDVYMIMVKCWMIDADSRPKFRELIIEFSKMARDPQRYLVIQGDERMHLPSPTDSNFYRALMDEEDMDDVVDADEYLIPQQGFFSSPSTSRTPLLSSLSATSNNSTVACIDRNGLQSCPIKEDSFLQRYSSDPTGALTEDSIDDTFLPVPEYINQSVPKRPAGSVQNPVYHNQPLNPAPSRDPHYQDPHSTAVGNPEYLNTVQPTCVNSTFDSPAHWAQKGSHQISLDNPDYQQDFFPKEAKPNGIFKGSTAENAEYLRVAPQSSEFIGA
# [8] = target: Follistatin-related protein 3 (Homo sapiens) (UniProt O95633); test: compounds binding follistatin-related protein 3 – biochemical, small-molecule microarray, 635 nm fluorescence, primary screen (AID 1105); conditions: FSTL3 binding, higher = more signal;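 further: score merges emission near 667 nm and signal to noise per printed spot across three slides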
# Chain of Follistatin-related protein 3 (Homo sapiens) (O95633 whole entry, looked up): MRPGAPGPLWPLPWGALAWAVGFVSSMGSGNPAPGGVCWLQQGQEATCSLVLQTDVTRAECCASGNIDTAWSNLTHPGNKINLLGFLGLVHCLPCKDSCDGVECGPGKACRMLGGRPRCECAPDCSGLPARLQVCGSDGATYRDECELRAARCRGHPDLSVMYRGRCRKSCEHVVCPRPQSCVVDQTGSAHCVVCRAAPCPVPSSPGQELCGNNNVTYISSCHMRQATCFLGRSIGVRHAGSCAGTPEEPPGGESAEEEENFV
# [9] = target: Dickkopf-related protein 1 (Homo sapiens) (UniProt O94907); test: small molecules binding DKK1 protein – biochemical, small-molecule microarray, 635 nm fluorescence scan, primary screen (AID 1106); conditions: higher = more signal;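 further: score merges emission near 667 nm with signal to noise over three replicate slides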
# Chain of Dickkopf-related protein 1 (Homo sapiens) (O94907 whole entry, looked up): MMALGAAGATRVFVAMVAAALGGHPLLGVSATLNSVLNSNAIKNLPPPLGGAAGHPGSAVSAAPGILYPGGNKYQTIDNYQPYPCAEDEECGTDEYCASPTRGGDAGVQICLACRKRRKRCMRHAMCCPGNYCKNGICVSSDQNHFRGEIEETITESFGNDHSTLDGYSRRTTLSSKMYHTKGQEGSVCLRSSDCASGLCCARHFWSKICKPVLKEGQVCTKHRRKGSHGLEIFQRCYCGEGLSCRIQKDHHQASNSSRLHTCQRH
# [10] = tested on: Inhibin beta A chain (activin A); test: small molecules binding activin A – biochemical, small-molecule microarray, 635 nm fluorescence scan, primary screen (AID 1107); conditions: INHBA, higher = more signal;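 further: mouse activin A protein probed at 4.33 µg/mL on printed slides; score merges bound-protein fluorescence near 667 nm with spot signal-to-noise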
# [11] = tested on: Human papillomavirus type 1a protein E7 (residues 44-93); test: small molecules binding HPV E7 44-93 – biochemical, small-molecule microarray, residues 44-93, 635 nm fluorescence, primary screen (AID 1108); conditions: fluorescence 635 nm, higher = more signal;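 further: E7 fragment applied at 1 µg/mL in TBST for 1 h at 4 C; score combines spot fluorescence with its signal to noise ratio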
# [12] = hepatitis C replication reporter changes, two-sided – Huh7 cells, luciferase reporter, HCV replication inhibitor project, primary screen (AID 1109); conditions: Huh7 HCV replicon luciferase reporter, 48 h; higher = more signal;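 further: huh7 hepatoma cells harbouring a luciferase neomycin HCV replicon reporter; luciferase luminescence as measure of HCV replicon replication; test concentration not given here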
# [13] = target: Left-right determination factor 2 (Homo sapiens) (UniProt O00292); test: small molecules binding LEFTY2 protein – biochemical, small-molecule microarray, 635 nm fluorescence scan, primary screen (AID 1110); conditions: higher = more signal
# Chain of Left-right determination factor 2 (Homo sapiens) (O00292 whole entry, looked up): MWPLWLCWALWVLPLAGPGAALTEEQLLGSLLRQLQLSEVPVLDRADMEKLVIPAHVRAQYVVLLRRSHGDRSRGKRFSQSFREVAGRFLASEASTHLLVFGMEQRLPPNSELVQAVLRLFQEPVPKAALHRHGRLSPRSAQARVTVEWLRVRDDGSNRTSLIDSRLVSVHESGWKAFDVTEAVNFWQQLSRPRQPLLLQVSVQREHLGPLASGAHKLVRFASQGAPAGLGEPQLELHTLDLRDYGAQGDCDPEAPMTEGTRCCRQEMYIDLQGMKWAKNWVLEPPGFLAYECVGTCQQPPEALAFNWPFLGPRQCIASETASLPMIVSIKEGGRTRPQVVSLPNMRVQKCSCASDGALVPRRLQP
# [14] = target: Calmodulin-1 (Homo sapiens) (UniProt P0DP23); test: small molecules binding calmodulin-1 with EGTA – biochemical, small-molecule microarray, Cy5-labelled CALM1, profiling panel (AID 1111); conditions: Cy5-CALM1 binding fluorescence, higher = more signal;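 further: labelled calmodulin applied in Tris saline Tween buffer holding calcium plus EGTA and DTT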
# [15] = target: Calmodulin-1 (Homo sapiens) (UniProt P0DP23); test: small molecules binding Ca-loaded calmodulin-1 – biochemical, small-molecule microarray, Cy5-labelled CALM1, plus calcium, artefact control for SMM control-protein annotation, profiling panel (AID 1112); conditions: Cy5-CALM1 binding fluorescence, higher = more signal;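 further: score merges spot fluorescence with signal to noise from triplicate slides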
# [16] = probe aWnt5a binding to arrayed compounds – biochemical, biotinylated probe, 635/667 nm fluorescence, primary screen (AID 1113); conditions: small-molecule microarray, higher = more signal;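 further: score merges 667 nm fluorescence intensity with signal-to-noise per printed feature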
# [17] = probe aShh binding to arrayed compounds – biochemical, biotinylated probe, 635/667 nm fluorescence, primary screen (AID 1114); conditions: small-molecule microarray, higher = more signal;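 further: probe is biotin-labelled aShh protein from a stem cell growth factor screen; measures binding of labelled protein to compounds printed on the slide; score merges feature fluorescence at 667 nm with signal-to-noise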
# [18] = probe aNog binding to arrayed compounds – biochemical, biotinylated probe, 635/667 nm fluorescence, primary screen (AID 1115); conditions: small-molecule microarray, higher = more signal;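 further: probe is biotinylated aNog protein used at 0.15 µg/mL for 1 h at 4 C; z-score combines 667 nm fluorescence of each spot with its signal to noise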
# [19] = target: Torsin-1A-interacting protein 1 (Homo sapiens) (UniProt Q5JTV8); test: compound microarray binding of lysate hLAP1 – cell lysate, small-molecule microarray, COS7 lysate, 635/667 nm fluorescence, primary screen (AID 1116); conditions: 635 nm fluorescence, higher = more signal
# Chain of Torsin-1A-interacting protein 1 (Homo sapiens) (Q5JTV8 whole entry, looked up): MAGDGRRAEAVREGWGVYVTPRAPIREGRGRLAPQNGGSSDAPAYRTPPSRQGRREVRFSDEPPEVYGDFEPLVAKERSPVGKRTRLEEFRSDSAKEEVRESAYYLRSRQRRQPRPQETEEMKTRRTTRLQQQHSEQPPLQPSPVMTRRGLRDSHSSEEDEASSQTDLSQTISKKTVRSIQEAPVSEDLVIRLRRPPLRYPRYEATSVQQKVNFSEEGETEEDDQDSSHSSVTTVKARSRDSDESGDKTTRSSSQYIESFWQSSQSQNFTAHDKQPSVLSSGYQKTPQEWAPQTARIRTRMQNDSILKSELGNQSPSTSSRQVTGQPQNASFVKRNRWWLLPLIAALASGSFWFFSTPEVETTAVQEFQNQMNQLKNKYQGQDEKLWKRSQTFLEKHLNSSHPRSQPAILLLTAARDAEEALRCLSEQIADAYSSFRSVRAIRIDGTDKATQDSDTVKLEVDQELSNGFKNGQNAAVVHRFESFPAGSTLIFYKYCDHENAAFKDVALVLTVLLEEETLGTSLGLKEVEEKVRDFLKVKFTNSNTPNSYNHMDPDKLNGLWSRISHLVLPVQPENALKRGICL
# [20] = target: Alpha-bungarotoxin (Bungarus multicinctus) (UniProt P60615); test: compounds binding labelled alpha-BTX control protein – biochemical, small-molecule microarray, Alexa647 label, 635/667 nm fluorescence, artefact control for SMM control protein annotation, profiling panel (AID 1117); conditions: alpha-BTX-A647 binding fluorescence, higher = more signal
# Chain of Alpha-bungarotoxin (Bungarus multicinctus) (P60615 whole entry, looked up): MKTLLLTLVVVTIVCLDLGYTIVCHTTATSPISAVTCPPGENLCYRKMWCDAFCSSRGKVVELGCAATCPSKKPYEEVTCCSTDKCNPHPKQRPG
Structure (SMILES),composite z-score [1],composite z-score [2],composite z-score [3],z-score [4],composite z-score [5],composite z-score [6],composite z-score [7],composite z-score [8],composite z-score [9],composite z-score [10],composite z-score [11],z-score [12],composite z-score [13],composite z-score [14],composite z-score [15],composite z-score [16],composite z-score [17],composite z-score [18],composite z-score [19],composite z-score [20]
C=C(COC)/C(=C/C[C@@H](OC(=O)c1ccncc1)c1ccc(OCCO)cc1)c1cc(C(=O)OC)ccc1OC,1.3,0.318,0.421,-1.43 (inactive),0.635,1.25,0.16,0.461,0.214,0.147,0.355,-1.63,-0.428,0.947,-0.777,-0.175,-0.0146,0.475,1.45,2.04
CN(C)CCCC[C@@H]1NC(=O)[C@@H]2C[C@H](C(=O)O)[C@H](c3ccc(O)cc3)N2C1=O,0.902,-0.005,-0.222,-2.22 (inactive),0.857,1.21,0.737,0.928,1.68,0.293,0.668,0.883,1.15,-0.0922,-0.0146,0.0078,-0.138,0.69,0.485,1.2
CC(C)(C)OC(=O)CC[C@]1(C(=O)NCCN2CCOCC2)N=C(c2ccc(OCCCO)cc2)O[C@H]1c1ccccc1CN=[N+]=[N-],0.639,0.626,0.777,-1.59 (inactive),-0.0042,0.813,-0.243,-0.49,-0.663,0.82,0.309,-1.77,0.0415,1.12,0.608,-0.0944,0.0469,0.816,2.12,2.01
CC(c1ccccc1)C(O)C1C=CC2C(=O)N(C)C(=O)C2N1N(c1ccccc1)c1ccccc1 (stereo not given),0.0872,1.01,1.2,1.05 (inactive),0.234,0.187,-0.451,0.0656,-0.623,1.41,-0.304,0.37,-0.789,1.08,0.723,-0.0057,0.809,0.332,0.765,-0.212
C[C@@H]1C=CCC(=O)OC[C@H]2O[C@@H](C=C[C@@H]2O)[C@H](C)C=CCC(=O)OC[C@H]2O[C@H]1C=C[C@@H]2O,0.489,-0.384,-1.67,-2.62 (inactive),1.22,1.18,1.41,1.47,2.11,1.16,0.14,-0.541,1.53,-0.365,-2.23,0.275,0.186,0.854,0.196,-0.22
CO[C@H]1COC(=O)[C@@H](C)NC(=O)CC=C[C@@H](C)[C@H](OC)COC(=O)CC=C[C@@H]1C,-1.61,-0.994,-1.7,-1.59 (inactive),0.518,0.442,-0.805,1.34,1.2,1.62,-0.0307,-0.355,1.39,-1.88,-2.99,-0.202,-0.153,-0.559,-0.0099,-1.47
COc1cc2c(cc1OC)CN(C(=O)[C@H]1[C@@H]3C(=O)O[C@@H](c4ccccc4)[C@@H](c4ccccc4)N3[C@@H](c3ccc(O)cc3)[C@]13C(=O)Nc1ccc(C#CC4(O)CCCCCC4)cc13)CC2,1.75,0.458,0.46,-0.81 (inactive),1.4,1.36,0.853,1.46,1.1,0.616,1.4,-1.47,1.36,2.21,1.2,0.808,0.382,2.35,3.48,2.79
O=C(N1CCCCC1)[C@@]1(CCS(=O)(=O)c2ccccc2)N=C(c2ccc(OCCCO)cc2)O[C@H]1c1ccccc1,0.332,0.653,0.896,-0.372 (inactive),1.27,0.811,-0.162,0.598,-0.42,0.356,1.48,-3.07,-0.197,-0.215,-0.688,0.212,0.427,-0.133,1.77,-0.0166
C=CC[C@@]1(C(=O)NCC(O)CO)N=C(c2ccc(OCCCO)cc2)O[C@@H]1c1ccccc1CN=[N+]=[N-] (stereo not given in full),1.52,-0.0775,1.08,-0.155 (inactive),0.0349,-1.33,-0.83,-0.884,-1.45,0.242,1.43,-1.11,-1.44,0.778,-0.0262,-0.119,0.261,0.824,2.6,0.0177
C[C@]1(C(=O)NCc2ccccc2)c2ccccc2C(=O)N(Cc2cc(C(F)(F)F)cc(C(F)(F)F)c2)[C@H]1c1ccc(CO)cc1,0.643,0.698,0.778,-1.73 (inactive),0.894,1.18,0.123,0.439,0.419,0.856,1.1,-2.06,0.159,0.956,0.844,-0.0519,1.39,-0.0047,0.541,0.615
CO[C@H]1COC(=O)[C@H](Cc2ccccc2)NC(=O)CC=C[C@@H](C)[C@H](OC)COC(=O)CC=C[C@@H]1C,0.143,0.077,-0.473,-0.875 (inactive),0.323,0.418,0.44,0.532,0.898,-0.405,0.482,0.401,1.11,-0.0075,-0.61,-0.134,0.0022,-0.0682,0.311,0.426
